Source: paper PMC11062922 (Nature Chemical Biology, 2023)

System: EPHA4
Design: species or system human, MV4-11 + K-562 + COLO205 + SK-N-BE2 + OVCAR-8
Conditions: read-out: apparent Kd; compound concentrations:100 nM and 1000 nM (sheet 'Samples'); n = 1

Structure (SMILES) | potency estimated from few doses
NCCNS(=O)(=O)c1ccc(-c2ccnc3[nH]ccc23)cc1 [GSK977617A] | 287 nM
O=C1NC(=O)C(N2CCc3ccccc32)=C1c1ccccc1Cl [SB-373598] | 387 nM
Cl.Cl.NCC(C(=O)Nc1cc(Br)c(-c2ccnc3[nH]ccc23)s1)c1ccccc1.NCC(C(=O)Nc1cc(Br)c(-c2ccnc3[nH]ccc23)s1)c1ccccc1 (stereo not drawn) [GSK1269851A] | 510 nM
CC(C)N1CCC(n2cnc(-c3ccc(F)cc3)c2-c2ccnc(N)n2)CC1 [SB-223132] | 692 nM
CN1C[C@@H]2Cn3c(c(C4=C(c5cn(C)c6ccccc56)C(=O)NC4=O)c4ccccc43)C[C@H]2C1.Cl [RO0320234-001] | 321 nM
Cc1ccc2c(-c3ccncc3)c(-c3ccc(F)cc3)nn2c1.Cl [GW461484A] | 550 nM

System: EPHA5
Design: species or system human, MV4-11 + K-562 + COLO205 + SK-N-BE2 + OVCAR-8
Conditions: read-out: apparent Kd; compound concentrations:100 nM and 1000 nM (sheet 'Samples'); n = 1

Structure (SMILES) | potency estimated from few doses
NCCNS(=O)(=O)c1ccc(-c2ccnc3[nH]ccc23)cc1 [GSK977617A] | 267 nM
O=C1NC(=O)C(N2CCc3ccccc32)=C1c1ccccc1Cl [SB-373598] | 276 nM
Cl.Cl.NCC(C(=O)Nc1cc(Br)c(-c2ccnc3[nH]ccc23)s1)c1ccccc1.NCC(C(=O)Nc1cc(Br)c(-c2ccnc3[nH]ccc23)s1)c1ccccc1 (stereo not drawn) [GSK1269851A] | 74.9 nM
CC(C)N1CCC(n2cnc(-c3ccc(F)cc3)c2-c2ccnc(N)n2)CC1 [SB-223132] | 545 nM
CN1C[C@@H]2Cn3c(c(C4=C(c5cn(C)c6ccccc56)C(=O)NC4=O)c4ccccc43)C[C@H]2C1.Cl [RO0320234-001] | 207 nM
Cc1ccc2c(-c3ccncc3)c(-c3ccc(F)cc3)nn2c1.Cl [GW461484A] | 429 nM

System: EPHB1
Design: species or system human, MV4-11 + K-562 + COLO205 + SK-N-BE2 + OVCAR-8
Conditions: read-out: apparent Kd; compound concentrations:100 nM and 1000 nM (sheet 'Samples'); n = 1

Structure (SMILES) | potency estimated from few doses
NCCNS(=O)(=O)c1ccc(-c2ccnc3[nH]ccc23)cc1 [GSK977617A] | 463 nM
O=C1NC(=O)C(N2CCc3ccccc32)=C1c1ccccc1Cl [SB-373598] | 373 nM
Cl.Cl.NCC(C(=O)Nc1cc(Br)c(-c2ccnc3[nH]ccc23)s1)c1ccccc1.NCC(C(=O)Nc1cc(Br)c(-c2ccnc3[nH]ccc23)s1)c1ccccc1 (stereo not drawn) [GSK1269851A] | 331 nM
CC(C)N1CCC(n2cnc(-c3ccc(F)cc3)c2-c2ccnc(N)n2)CC1 [SB-223132] | 656 nM
CN1C[C@@H]2Cn3c(c(C4=C(c5cn(C)c6ccccc56)C(=O)NC4=O)c4ccccc43)C[C@H]2C1.Cl [RO0320234-001] | 10.4 nM
Cc1ccc2c(-c3ccncc3)c(-c3ccc(F)cc3)nn2c1.Cl [GW461484A] | 384 nM
